Records with an inconclusive call do not appear. Activity calls are given as the source filed them. Unless noted, calls come from the whole dose curve; as a rule, active = well fitted inhibition curve with a large enough effect; inconclusive = small, poorly fitted or top-dose-only effect; inactive = flat fitted curve, though single readings scatter.
Tests used:
[1] = Primary qHTS for inhibitors of nuclear receptor binding SET domain protein 2 (NSD2) in an isogenic RCH-ACV NSD2 p.E1099K mutant (9B) (AID 1645876); conditions: RCH-ACV (leukaemia line) NSD2 E1099K (9B) viability, CellTiter-Glo, 72 h; series mostly up to 44.9 µM; note: nearly all actives have a fitted effect of over 70% in size
[2] = qHTS drug screen for cell cycle checkpoint inhibitors in PARPi-resistant BRCA-mutant ovarian cancer cell lines. (AID 1963452; calls by dose curve); conditions: PEO1/OlaR viability, CellTiter-Glo luminescence, 96 h; for Z-AUC: stronger effect = lower value
Outline: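 PEO1, PEO4 and PEO1/OlaR ovarian cancer cells, 600 per well, exposed 96 h at 37C to a dilution series. Viability read by CellTiter-Glo luminescence, normalized to DMSO and empty wells; activity summarized as Z-AUC.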
Potency is the fitted concentration of half-maximal effect.

| Compound | Potency [1] | Z-AUC ([2]; PEO1 parental Z-AUC) | Z-AUC ([2]; PEO4 Z-AUC) | Z-AUC [2] | Potency [2] |
| --- | --- | --- | --- | --- | --- |
| COC(=O)[C@]12CCC(C)(C)C[C@H]1[C@H]1C(=O)C=C3[C@@]4(C)C=C(C#N)C(=O)C(C)(C)[C@@H]4CC[C@@]3(C)[C@]1(C)CC2 | 8.33 µM (active) | -0.983 | -1.45 | 0.111 (inactive) |  |
| CC1(C)CC[C@]2(NC(=O)C(C)(F)F)CC[C@]3(C)[C@H](C(=O)C=C4[C@@]5(C)C=C(C#N)C(=O)C(C)(C)[C@@H]5CC[C@]43C)[C@@H]2C1 | 9.34 µM (active) | -1.7 | -2.21 |  | 1.38 µM (active) |
